# SKKanGAS inh: blocks kanamycin growth of S. pyogenes SKKanGAS strain. BacTiter-Glo, 6 h. inhibition, % at 7.5 µM. hit rate 1.3% among 300,000;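 active = mean replicate score, as percent of positive control median, at least 50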;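 note: strain carries kanamycin resistance gene driven by streptokinase promoter and grows in 40 µg/ml kanamycin; loss of luminescence reflects streptokinase promoter inhibition or plain growth inhibition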
# PP5 primary: PP5 (human) phosphatase inhibition; purified PP5c, OMFP substrate fluorescence; inhibition, % at 6.7 µM; hit rate 0.18% among 320,000; AID 1987;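 active = inhibition above the campaign's mean inhibition across all tested compounds plus 3 SD, cut at about 9.5% in these data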
# IDE act: activators of human insulin-degrading enzyme in cells; P14735; AID 493087; hit rate 0.073% among 340,000; activation, % at 5.96 µM; HEK cells, FAbeta-B cleavage, fluorescence polarization; 0% vehicle, 100% cell-free pure enzyme wells;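 active = activation above the mean of all tested compounds plus 3 SD, set per screening campaign, cut at about 17% in these data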
# Target sequence (P14735 whole entry, looked up): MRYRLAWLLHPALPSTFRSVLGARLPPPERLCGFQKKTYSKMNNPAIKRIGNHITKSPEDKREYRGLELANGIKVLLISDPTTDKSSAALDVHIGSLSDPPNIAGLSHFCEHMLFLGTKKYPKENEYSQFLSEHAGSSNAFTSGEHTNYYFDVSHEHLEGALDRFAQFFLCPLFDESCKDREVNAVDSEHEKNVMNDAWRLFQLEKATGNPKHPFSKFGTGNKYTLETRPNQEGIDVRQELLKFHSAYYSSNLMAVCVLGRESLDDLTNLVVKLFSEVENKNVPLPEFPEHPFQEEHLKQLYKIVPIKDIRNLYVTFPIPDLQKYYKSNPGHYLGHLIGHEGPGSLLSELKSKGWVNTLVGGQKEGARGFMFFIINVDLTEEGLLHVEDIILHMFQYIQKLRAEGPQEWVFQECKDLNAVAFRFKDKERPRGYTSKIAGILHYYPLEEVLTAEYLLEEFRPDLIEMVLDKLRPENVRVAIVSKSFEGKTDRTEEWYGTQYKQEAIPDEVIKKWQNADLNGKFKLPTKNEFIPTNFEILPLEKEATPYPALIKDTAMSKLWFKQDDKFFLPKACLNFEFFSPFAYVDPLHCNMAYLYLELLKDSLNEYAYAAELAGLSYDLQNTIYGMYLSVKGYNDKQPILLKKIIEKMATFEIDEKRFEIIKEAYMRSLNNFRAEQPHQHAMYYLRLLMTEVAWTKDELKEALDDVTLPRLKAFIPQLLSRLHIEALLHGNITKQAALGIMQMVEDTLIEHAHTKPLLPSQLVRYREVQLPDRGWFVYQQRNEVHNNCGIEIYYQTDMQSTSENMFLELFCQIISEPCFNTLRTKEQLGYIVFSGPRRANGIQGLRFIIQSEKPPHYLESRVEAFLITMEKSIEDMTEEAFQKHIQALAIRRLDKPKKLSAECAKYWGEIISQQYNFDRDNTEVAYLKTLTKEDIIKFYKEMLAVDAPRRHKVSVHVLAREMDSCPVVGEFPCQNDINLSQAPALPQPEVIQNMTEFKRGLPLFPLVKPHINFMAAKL
# IDE inh: inhibits human insulin-degrading enzyme in HEK cells | P14735 | FAbetaB cleavage, fluorescence polarization | inhibition, % at 5.59 µM | hit rate 0.41% among 320,000;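 active = percent inhibition above the average of all tested compounds plus 3 SD, set per screening campaign, cut at about 16% in these data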;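 note: IDE supplied by intact live HEK cells; FP after avidin binding of uncleaved biotin substrate so inhibition keeps polarization high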
# Granule exo inh: lytic granule exocytosis inhibition; TALL-104 LAMP-1 surface exposure, flow cytometry; cells stimulated with thapsigargin and PMA; inhibition, % at 10 µM; hit rate 0.66% among 360,000; AID 651702;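 active = inhibition above about 55%, limit read from the data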
# PP1 counter: blocks human PP1-alpha phosphatase, a PP5 counter-screen; P62136; purified PP1alpha, OMFP fluorescence; inhibition, % at 6.7 µM; hit rate 0.9% among 320,000;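 active = inhibition above the mean inhibition of all tested compounds plus 3 SD, computed separately for each screening campaign, cut at about 15% in these data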
# PP1 inh confirm: confirmation of human PP1 phosphatase inhibitors; shares compounds with PP1 counter; purified PP1alpha, OMFP substrate fluorescence; inhibition, % at 6.7 µM; hit rate 52% among 1,900; AID 2358;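 active = mean PP1 inhibition above a set limit taken from the earlier primary screen, cut at about 15% in these data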
# PP5 inh counter: PP5 phosphatase inhibition, counter-screen for PP1 inhibitors. shares compounds with PP1 counter. purified PP5c, OMFP fluorescence. inhibition, % at 6.7 µM. hit rate 4% among 1,900. AID 2360;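 active = mean PP5 inhibition over triplicate wells above about 9.5% taken from the earlier PP1 screen, limit read from the data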
# A number is an active result; . = inactive; ? = inconclusive; / = no result given. Rows were chosen to be rich in hits. Some 2.8% of all compounds tested hit in one or more screens of this group.
SMILES,SKKanGAS inh,PP5 primary,IDE act,IDE inh,Granule exo inh,PP1 counter,PP1 inh confirm,PP5 inh counter
COc1ccc2c(c1)[nH]c1c(N3CCSCC3)ncnc12,.,.,.,.,.,.,/,/
CCCn1c(/C=N/Nc2nc3ccccc3[nH]2)nc2ccccc21,/,/,.,/,.,/,/,/
O=C(OCN1C(=O)c2ccccc2C1=O)c1cccc(OC(F)F)c1,.,.,.,.,.,.,/,/
Cc1c(CCC(=O)O)c(=O)oc2cc3oc4c(c3cc12)CCCC4,.,.,.,.,.,.,/,/
CCOC(=O)c1[nH]nc(C(=O)c2ccc(Br)cc2)c1O,.,.,.,.,.,31,30,.
Cc1cc(C)c2sc(NNC(=O)c3ccc(S(=O)(=O)N4CCc5ccccc5C4)cc3)nc2c1,65,.,.,.,.,24,37,.
O=C(Nc1nc(-c2ccccn2)cs1)c1ncc(Cl)c(Cl)c1Cl,98,.,.,.,.,37,41,.
CCOC(=O)c1nc(-c2ccccc2)oc1N1CCOCC1,.,.,.,.,.,.,/,/
N#Cc1ccccc1NC(=O)CSc1nnc(-c2ccncc2)o1,.,.,.,.,.,33,.,.
O=C(COC(=O)/C=C/c1ccc(Br)o1)Nc1ccc2[nH]c(=O)[nH]c2c1,.,.,.,.,.,21,25,.
O=C(/C=C/c1ccco1)Nc1nc(-c2ccccn2)cs1,55,.,.,.,.,32,40,.
Cc1csc2nc(O)c(C(=O)NCCCc3ccccc3)c(=O)n12,.,.,.,.,.,20,.,.
Cc1ccc(C)c(NC(=O)Cn2nc(-c3ccccc3)nc2-c2ccccc2)c1,.,.,.,.,.,20,24,.
COc1ccc(N2CCN(C(=O)CSc3ncnc4scc(-c5ccc(C)cc5)c34)CC2)cc1,.,.,.,.,.,26,19,.
O=C(CSC1=N/C(=C/c2ccco2)C(=O)N1c1ccc(OC(F)F)cc1)NC1CCS(=O)(=O)C1 (stereo not given),.,.,.,.,.,.,/,/
O=C1/C(=C/c2ccccc2Cl)SC(=S)N1CCCC(=O)N(CCO)c1ccccc1,.,.,.,.,.,18,.,.
CC(C)c1ccc(/C=C2\SC(=O)N(CC(=O)NC3C=CS(=O)(=O)C3)C2=O)cc1 (stereo not given),.,.,.,.,.,28,33,.
Cc1cccc(-n2c(-c3ccncc3)n[nH]c2=S)c1C,.,.,.,.,.,19,.,.
O=c1c2c(-c3ccco3)csc2nc(SCc2cn3cccnc3n2)n1-c1ccccc1,.,.,.,.,.,29,21,.
O=C(O)CCCN1C(=O)/C(=C\c2ccccc2OCc2ccccc2)SC1=S,?,.,.,.,.,19,.,.
CCN=C1S/C(=C\c2ccc(O)c(OCC)c2)C(=O)N1CC,.,.,.,.,.,.,/,/
Cc1ccc(C(=O)NCCN2C3=NC[C@@H](Cc4ccccc4)N3C[C@H]2Cc2ccc(O)cc2)cc1Br,.,.,.,.,.,.,/,/
COc1ccccc1CNC(=O)C1(NC(=O)Nc2ccc(C)cc2)CCCCC1,.,.,.,.,.,.,/,/
Cc1ccc(-n2nc(C(=O)N3CCOCC3)cc2-c2ccc(Cl)cc2)cc1,.,.,.,.,.,.,/,/
Cc1ccccc1OCCC(=O)OCC(=O)NNC(=O)c1cccs1,/,.,.,.,.,.,/,/
SMILES,SKKanGAS inh,PP5 primary,IDE act,IDE inh,Granule exo inh,PP1 counter,PP1 inh confirm,PP5 inh counter
Cc1nn(CCc2nn[nH]n2)c2nc(-c3ccc(C4CCCCC4)cc3)cc(C(F)(F)F)c12,104,.,.,.,.,18,26,.
O=C(OCCN1C(=O)c2ccccc2C1=O)c1cc(S(=O)(=O)N2CCOCC2)ccc1Cl,/,.,.,.,.,.,/,/
Cc1nn(-c2ccc(Cl)cc2)c(Cl)c1/C=N/NC(=O)c1ccc(NS(=O)(=O)c2cccs2)cc1,63,.,.,.,.,19,.,.
CCOC(=O)c1c(CSC(=N)N)n(-c2ccc(C)cc2)c2cc(Br)c(OC(C)=O)cc12,.,.,18,.,.,20,.,.
COc1ccc(/C=N/Nc2cc(C)nc3ccc(Br)cc23)cc1,.,.,.,.,.,22,.,.
CCCC1=Nc2cc(C(=O)N3CCCC3)ccc2Sc2ccc(C)cc21,.,.,.,.,.,.,/,/
